# Compounds with a hit are over-represented: about 4.4% of the library has one in this group of screens.
# TRHR agonist: activates the human TRH receptor; P34981; TRHR cells, calcium flux fluo-8, FDSS agonist mode; activation, % at 2 µM; actives 0.18% (n = 360,000); AID 493084
# Target sequence (P34981 whole entry, looked up): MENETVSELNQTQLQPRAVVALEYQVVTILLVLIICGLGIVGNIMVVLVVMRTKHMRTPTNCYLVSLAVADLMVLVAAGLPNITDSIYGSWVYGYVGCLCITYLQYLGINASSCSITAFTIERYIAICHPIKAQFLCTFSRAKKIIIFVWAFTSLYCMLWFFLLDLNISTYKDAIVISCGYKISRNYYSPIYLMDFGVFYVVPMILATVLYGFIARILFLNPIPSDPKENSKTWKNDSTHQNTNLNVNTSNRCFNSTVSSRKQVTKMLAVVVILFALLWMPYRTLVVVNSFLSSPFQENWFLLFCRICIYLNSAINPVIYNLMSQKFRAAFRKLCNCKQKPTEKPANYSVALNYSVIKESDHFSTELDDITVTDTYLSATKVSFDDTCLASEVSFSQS
#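 Steps: seed TRHR cells overnight; add fluo-8 no-wash Ca dye, RT 30 min–1.5 h; record 10 s baseline; pin-transfer compounds; monitor fluorescence 1 cycle/s for the agonist window. Calcium increases flag candidate agonists.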
# USP1-UAF1 inh: USP1/UAF1 (human) deubiquitinase inhibition; recombinant USP1/UAF1, Ub-Rhodamine cleavage fluorescence; AID 743255; Potency, µM (series often up to 57.1 µM), usual class: inhibitors; actives 0.23% (n = 390,000); active = well fitted inhibition curve with a large enough effect; note: nearly all actives have a fitted effect of over 60% in size
#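 USP1/UAF1 complex (1 nM) preincubated 15 min at room temperature with compound, then Ub-Rho substrate (150 nM final) added. Kinetic fluorescence at 480/540 nm over 6 reads at 60 s intervals; 50 mM HEPES pH 7.8, 0.5 mM EDTA, 0.1 mg/ml BSA, 1 mM TCEP, 0.01% Tween-20.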
# D1 PAM: human D1 dopamine receptor positive modulation | P21728 | HEK293 TREx D1 cells, calcium flux, dopamine EC20 potentiation | potentiation, % at 10 µM | actives 0.036% (n = 360,000); in the data active = potentiation above about 30%
# D1 antagonist: antagonists of human D1 dopamine receptor. P21728. HEK293 TREx D1 cells, calcium flux, dopamine EC80; active compounds read low. activity change, negative = inhibition, % at 10 µM. actives 3.2% (n = 360,000); in the data active = activity change below about -30%
#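 HEK293 T-REx cells expressing inducible, force-coupled D1 receptor; no-wash Ca dye, 30–90 min RT. Cmpd → 180 s read at 1 Hz → EC80 DA → 180 s read.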
# TRHR enhancer: TRH receptor (human) allosteric enhancement | TRHR cells, fluo-8 calcium fluorescence, EC20 TRH enhancement | enhancement, % at 2 µM | actives 0.66% (n = 360,000); in the data active = enhancement above about 30%
#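 Enhancer read-out: after compound pinning and an initial kinetic agonist-mode read, an EC20 of TRH (10 nM final) was injected and fluo-8 calcium signal (Ex 480/Em 530) followed at 1 s/cycle for 100 cycles in TRHR-expressing cells.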
# D1 agonist: human D1 receptor agonism; HEK293 T-REx D1 cells, calcium flux, agonist mode; activation, % at 2 µM; actives 1% (n = 360,000)
#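 Agonism was scored from calcium flux recorded over 180 s (1 read/s) after pintool compound addition, following a 10-cycle baseline. Cells were inducible force-coupled HEK293 TREx D1, plated overnight at 30 C and loaded with no-wash calcium dye.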
# A number is an active result; 0 = inactive; ? = inconclusive; - = no result shown; ! = repeats disagree. Cut-off read from the data, not from the text of the source, unless noted: active = activation above about 30%; inactive = the rest.
SMILES,TRHR agonist,USP1-UAF1 inh,D1 PAM,D1 antagonist,TRHR enhancer,D1 agonist
Cc1ccc(C)c(S(=O)(=O)Nc2nc3ccc(S(N)(=O)=O)cc3s2)c1,0,0,0,0,41,0
Cc1ccc2c(=O)cc(C(=O)Nc3c(C)cccc3C)oc2c1,0,0,0,-32.1,0,0
COC(=O)c1nc(NC(=O)C(C)(C)C)n[nH]1,0,0,0,-41.6,0,0
O=C(CN1C(=O)COc2ccc(S(=O)(=O)N3CCOCC3)cc21)N1CCN(c2cccc(C(F)(F)F)c2)CC1,0,0,0,0,0,0
Cc1ccc(C(=O)NCC(=O)OCc2cc(=O)n3nc(C4CCCCC4)sc3n2)cc1,0,0,0,-45,0,0
C=C(C)Cn1c(SCC(=O)N/N=C/c2ccccc2)nc2ccccc2c1=O,0,0,0,0,0,0
CCS(=O)(=O)N1CCC2(CC1)OC(=O)C(C)=C2C(=O)NCc1ccccc1C,0,0,0,-54,0,0
Cc1cc(C)n(-c2ccc(Cl)c(C(=O)Nc3ccc(OC(F)(F)F)cc3)n2)n1,0,0,0,-36.4,0,0
CC1CCCCN1S(=O)(=O)c1cnc(Cl)c(Br)c1 (configuration not stated),0,0,0,0,0,0
O=C(NC1=NCCS1)c1sc2cc(Cl)cc(Cl)c2c1Cl,0,0,0,-33.7,0,0
Cc1ccc(Oc2ccc(NC(=O)Cn3ccsc3=N)cc2)cc1,0,0,0,0,0,85.1
Cc1ccc(C)c(NC(=O)CN2C(=O)CSc3nc(C)cc(C)c32)c1,0,0,0,0,0,0
CCC(Sc1nc2ncccc2o1)C(=O)Nc1ccc(OC)c(OC)c1 (configuration not stated),0,0,0,0,0,0
COC(=O)C(N)Cc1ccc(Cl)cc1 (configuration not stated),0,0,0,0,0,0
CC(C)(C)c1ccc(S(=O)(=O)c2cnc(SCC(=O)Nc3ccc(F)c(Cl)c3)[nH]c2=O)cc1,0,?,0,0,0,0
COc1ccc(-c2noc(N3CCC(C(=O)Nc4ccccc4F)CC3)n2)cc1,0,0,0,0,0,0
O=C(NCC1CCCO1)c1c[nH]c2ccc(S(=O)(=O)Nc3cccc(C(F)(F)F)c3)cc2c1=O (configuration not stated),0,0,0,0,0,0
COc1cc(NC(=O)Cn2nnc(-c3ccc(C(F)(F)F)cc3)n2)c(C(=O)O)cc1OC,0,?,0,0,0,0
COc1ccc2oc(C(=O)OCC(=O)Nc3ccc(NC(C)=O)cc3)c(C)c2c1,0,0,0,0,38,0
COc1ccc(-c2noc(N3CCC(C(=O)NCc4ccccc4Cl)CC3)n2)cc1,0,?,0,-47,0,0
C/C=C/c1ccc(OCCCCN2CCN(CC)CC2)c(OC)c1,0,0,0,-33,0,0
O=C(COc1ccccc1)N1CCN(C(=O)c2ccco2)CC1,0,0,0,0,0,0
O=C(CCn1cncn1)N1CCCC(N2CCN(c3cccc(C(F)(F)F)c3)CC2)C1 (configuration not stated),0,0,0,-44,0,0
CC(C)c1ccc(NC(=O)COC(=O)CSc2nnc(N)s2)cc1,0,0,0,0,0,0
N#C/C(=C(/O)COc1ccccc1)c1nc2ccccc2s1,0,0,0,-42,0,0
SMILES,TRHR agonist,USP1-UAF1 inh,D1 PAM,D1 antagonist,TRHR enhancer,D1 agonist
O=C(Nc1ccccc1)c1ccc(CN2CCc3ccccc3C2)cc1,0,0,0,0,0,0
Cc1nnc(NC(=O)CSc2nnc(Cc3cccn3C)n2-c2cccc(C)c2C)s1,0,-,0,0,0,0
Cc1ccc2nc(Cl)c3cc(C(=O)NC4CCC(C)CC4)sc3c2c1 (configuration not stated),0,0,0,0,0,0
O=C1c2cccc3c(O)ccc(c23)C(=O)N1Cc1ccccc1,154,6.3µM,0,0,40,366
Fc1ccc(Nc2ccc(-c3ccc(F)cc3)nn2)cc1,0,0,0,-44.8,0,0
COc1ccc(C(=O)N2CCN(Cc3ccccn3)CC2)cc1,0,0,0,0,0,0
O=C(Nc1c(C(=O)N2CCN(c3ccccc3)CC2)oc2ccccc12)c1ccco1,0,0,0,0,0,0
CCN(CC)CCNC(=O)c1ccc(NC(=O)c2ccc(S(=O)(=O)N3CCCC3)cc2)cc1,-,0,-,-,-,-
C=Cc1ccc(N=Cc2c(O)ccc3ccccc23)cc1,0,?,0,0,0,0
COc1ccc2c(c1)[nH]c1c(=O)n(CCN3CCOCC3)cnc12,0,0,0,0,0,0
COc1ccc(C(=O)/C=C/C(=O)N(Cc2ccc(F)cc2)C(C(=O)NC2CCCCC2)c2ccncc2)c(O)c1 (configuration not stated),0,0,0,-31,0,0
CCCCCn1c(=O)c(C(=O)c2ccccc2)nc2ccccc21,0,0,0,0,0,0
Cc1ccc(C(=O)c2c[nH]c(C(=O)NCc3cccnc3)c2)cc1,0,0,0,-49.4,0,0
CCOC(=O)C1CCCN(S(=O)(=O)c2ccc3c(c2)oc(=O)n3C)C1 (configuration not stated),0,0,0,0,0,0
CCO[C@@H]1OC(C(=O)N2CCN(Cc3ccc4c(c3)OCO4)CC2)=C[C@H](C2CC2)[C@H]1CCCO,0,0,0,0,0,0
CCOC(=O)/C=C/C(=O)Nc1cccc([N+](=O)[O-])c1,0,0,0,0,0,0
FC(F)Sc1ccc(NC(=S)N2CCN(c3ccccn3)CC2)cc1,0,0,0,-34,0,0
CCOc1ccc(NC(=O)CCn2cnc3onc(-c4ccc(F)cc4)c3c2=O)cc1,0,0,0,0,0,0
CCOc1ccc(NC(=O)Nc2cnccn2)cc1,0,0,0,0,35.7,0
COCCN(C(=O)c1cccc(N2C(=O)CCC2=O)c1)c1nc(-c2ccc([N+](=O)[O-])cc2)cs1,0,0,0,0,0,0
OC(COCC1COc2ccccc2O1)CN1CCc2ccccc2C1 (configuration not stated),0,0,0,0,0,33
CNC(=S)N1CCN(c2ccccc2OC)CC1,0,0,0,-46,0,0
C=CCn1c(SCc2ccc(C#N)cc2)nnc1-c1cccc(Cl)c1,0,0,0,-39,0,0
O=C(c1cc2ncc(CCCl)cn2n1)N1CCCCCC1,0,0,0,-48.2,0,0

# Screening data (PubChem BioAssay)
